# Test results from PubChem BioAssay AID651903 (Broad Institute, 2012).
# Among all 22,000 compounds or so, about 1,100 (5%) were called active. This is one part of a sample in which actives are shown more often than they occur. A number with no mark means an inactive call. No stated cut-off is given here; in the data, active means activity score above about 55%; inconclusive means no clear call, values can overlap the other calls; inactive means below that.
# Experiment: inhibitors of intracellular Trypanosoma cruzi, primary screen, cell-based, plate reader, single point, set 2 (AID 651903);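 further: parasites and compound incubated about four days before reading; 0% = median of neutral control wells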
# Settings: intracellular Trypanosoma cruzi in host cells, at 5.01 µM, active compounds read high
row,SMILES,activity score (inhibition)
1,C[C@@H]1CN([C@@H](C)CO)C(=O)c2cc(NC(=O)Nc3ccc4c(c3)OCO4)ccc2O[C@@H]1CN(C)Cc1ccc(Oc2ccccc2)cc1,17.5%
2,C[C@H](CO)N1C[C@H](C)[C@@H](CN(C)S(=O)(=O)c2ccccc2)Oc2c(NC(=O)c3ccc(-c4nccs4)cc3)cccc2C1=O,20.1%
3,COc1ccc(NC(=O)N(C)C[C@@H]2Oc3ccc(NC(=O)CCC(F)(F)F)cc3C(=O)N([C@@H](C)CO)C[C@H]2C)cc1,-13.2%
4,C[C@@H]1CN([C@H](C)CO)C(=O)c2cccc(NC(=O)Nc3cccc4ccccc34)c2O[C@@H]1CN(C)C(=O)Nc1cccc2ccccc12,4.54%
5,COc1ccc(CN(C)C[C@H]2Oc3c(NC(=O)Nc4ccccc4)cccc3C(=O)N([C@@H](C)CO)C[C@@H]2C)cc1,6.85%
6,COc1ccc(CN(C)C[C@H]2Oc3ccc(NC(=O)Cc4ccccc4)cc3CC(=O)N([C@@H](C)CO)C[C@@H]2C)cc1,71.7% (active)
7,Cc1cccc(S(=O)(=O)N(C)C[C@@H]2OCc3cnnn3CCCC(=O)N([C@H](C)CO)C[C@@H]2C)c1,5.66%
8,COc1ccc(S(=O)(=O)Nc2ccc3c(c2)C(=O)N([C@@H](C)CO)C[C@@H](C)[C@@H](CN(C)S(C)(=O)=O)O3)cc1,-8.35%
9,C[C@@H]1CN([C@H](C)CO)C(=O)c2cc(NC(=O)c3ccncc3)ccc2O[C@H]1CN(C)Cc1ccc(Oc2ccccc2)cc1,85.4% (active)
10,C[C@H](CO)N1C[C@H](C)[C@H](CN(C)C(=O)Nc2ccc(F)cc2)Oc2ncc(-c3cc4ccccc4o3)cc2C1=O,78.2% (active)
11,C[C@@H]1CN([C@@H](C)CO)C(=O)Cc2cc(NC(=O)Cc3ccccc3)ccc2O[C@@H]1CN(C)Cc1ccc2c(c1)OCO2,32.2%
12,Cc1ccc(S(=O)(=O)Nc2ccc3c(c2)C(=O)N([C@@H](C)CO)C[C@@H](C)[C@@H](CN(C)Cc2ccc(C(=O)Nc4ccccc4N)cc2)O3)cc1,23.3%
13,C[C@@H]1CN([C@H](C)CO)C(=O)c2cc(NS(=O)(=O)c3cn(C)cn3)ccc2O[C@@H]1CN(C)Cc1ccc(C(=O)Nc2ccccc2N)cc1,3.44%
14,C[C@H](CO)N1C[C@H](C)[C@H](CN(C)C(=O)Nc2ccc(F)cc2)Oc2ccc(NC(=O)Cc3cn(C)c4ccccc34)cc2CC1=O,-2.27%
15,COc1ccc(-c2cnc3c(c2)C(=O)N([C@H](C)CO)C[C@H](C)[C@H](CN(C)S(=O)(=O)c2ccccc2)O3)cc1,26.3%
16,C[C@@H]1CN([C@H](C)CO)C(=O)Cc2cc(NC(=O)Nc3ccc(F)cc3)ccc2O[C@@H]1CN(C)Cc1ccc2c(c1)OCO2,1.98%
17,C[C@@H]1CN([C@@H](C)CO)C(=O)CCCn2cc(nn2)CO[C@@H]1CN(C)C(=O)c1ccncc1,-21.4%
18,O=C(NO)c1cccc(C(=O)N/N=C/c2cccnc2Cl)c1,1.22%
19,C[C@@H]1CN([C@H](C)CO)C(=O)c2cccc(NC(=O)c3nc4ccccc4s3)c2O[C@H]1CN(C)Cc1ccccc1,32.1%

row,SMILES,activity score (inhibition)
1,C[C@H](CO)N1C[C@H](C)[C@H](CN(C)C(=O)Nc2cccc3ccccc23)Oc2ncc(C#Cc3ccccc3)cc2C1=O,67.5% (active)
2,C[C@@H]1CN([C@H](C)CO)C(=O)c2cccc(NC(=O)c3cnccn3)c2O[C@@H]1CN(C)Cc1ccncc1,-11.1%
3,C[C@H]1CN([C@@H](C)CO)C(=O)Cc2cc(NC(=O)Cc3cn(C)c4ccccc34)ccc2O[C@H]1CN(C)Cc1ccccc1,11.1%
4,C[C@H](CO)N1C[C@H](C)[C@@H](CN(C)C(=O)Nc2ccccc2)Oc2c(NC(=O)CCCCCC(=O)Nc3ccccc3N)cccc2C1=O,-11.7%
5,Cc1cc(C(=O)Nc2cccc3c2O[C@@H](CN(C)S(=O)(=O)c2ccc(F)cc2)[C@@H](C)CN([C@H](C)CO)C3=O)n(C)n1,32.3%
6,C[C@H]1CN([C@@H](C)CO)C(=O)c2cc(NC(=O)Nc3ccc4c(c3)OCO4)ccc2O[C@@H]1CN(C)Cc1ccc(Oc2ccccc2)cc1,70.1% (active)
7,C[C@H](CO)N1C[C@H](C)[C@H](CN(C)S(C)(=O)=O)Oc2c(NC(=O)c3ccc(-c4nccs4)cc3)cccc2C1=O,9.35%
8,CC(C)NC(=O)Nc1cccc2c1O[C@@H](CN(C)S(=O)(=O)c1ccc(F)cc1)[C@@H](C)CN([C@H](C)CO)C2=O,-25.4%
9,C[C@@H]1CN([C@@H](C)CO)C(=O)c2cc(NS(=O)(=O)c3ccc(Cl)cc3)ccc2O[C@H]1CN(C)S(=O)(=O)c1cn(C)cn1,-11.5%
10,COc1ccc(CN(C)C[C@H]2Oc3c(NC(=O)c4ccncc4)cccc3C(=O)N([C@H](C)CO)C[C@@H]2C)cc1,80.9% (active)
11,C[C@H](CO)N1C[C@H](C)[C@H](CN(C)Cc2ccc(Oc3ccccc3)cc2)Oc2c(NC(=O)CCCCCC(=O)Nc3ccccc3N)cccc2C1=O,65.5% (active)
12,C[C@@H]1CN([C@H](C)CO)C(=O)Cc2cc(NC(=O)Nc3ccc4c(c3)OCO4)ccc2O[C@@H]1CN(C)Cc1ccc(C(=O)Nc2ccccc2N)cc1,63.9% (active)
13,C[C@@H]1CN([C@@H](C)CO)C(=O)c2cc(NC(=O)c3ccncc3)ccc2O[C@H]1CN(C)Cc1ccc(C(=O)O)cc1,-2.84%
14,C[C@H]1CN([C@@H](C)CO)C(=O)CCCn2nncc2CO[C@H]1CN(C)Cc1cccc(C(=O)O)c1,-16.6%
15,CC(C)NC(=O)Nc1ccc2c(c1)CC(=O)N([C@H](C)CO)C[C@@H](C)[C@@H](CN(C)Cc1ccc(C(=O)Nc3ccccc3N)cc1)O2,52.3%
16,C[C@H](CO)N1C[C@H](C)[C@H](CN(C)Cc2ccncc2)Oc2ccc(NC(=O)Cc3cn(C)c4ccccc34)cc2CC1=O,4.58%
17,C[C@@H]1CN([C@@H](C)CO)C(=O)c2cccc(NC(=O)c3nc4ccccc4s3)c2O[C@H]1CN(C)S(=O)(=O)c1cccs1,28.4%
18,COc1ccc(CN(C)C[C@@H]2Oc3c(NC(=O)C4CC4)cccc3C(=O)N([C@@H](C)CO)C[C@H]2C)cc1,-27.5%
19,C[C@@H]1CN([C@H](C)CO)C(=O)Cc2cc(NC(=O)Cc3ccccc3)ccc2O[C@@H]1CN(C)Cc1ccccc1,5.2%

row,SMILES,activity score (inhibition)
1,C[C@H](CO)N1C[C@H](C)[C@H](CN(C)C(=O)Nc2ccc3c(c2)OCO3)Oc2ccc(NS(=O)(=O)c3ccc(Cl)cc3)cc2CC1=O,-5.11%
2,C[C@H]1CN([C@@H](C)CO)C(=O)Cc2cc(NC(=O)Cc3ccccc3)ccc2O[C@@H]1CN(C)Cc1ccc(Cl)c(Cl)c1,41.9%
3,CNC[C@@H]1Oc2c(NC(=O)Nc3ccc(OC)cc3)cccc2C(=O)N([C@@H](C)CO)C[C@@H]1C,-23.4%
4,C[C@@H]1CN([C@@H](C)CO)C(=O)Cc2cc(NC(=O)Nc3ccccc3)ccc2O[C@@H]1CN(C)S(=O)(=O)c1ccc(F)cc1,5.25%
5,C[C@@H]1CN([C@H](C)CO)C(=O)c2cc(NC(=O)Cn3cnnn3)ccc2O[C@@H]1CN(C)Cc1ccc(C(F)(F)F)cc1,-1.8%
6,C[C@@H]1CN([C@H](C)CO)C(=O)c2cccc(NC(=O)c3nc4ccccc4s3)c2O[C@H]1CN(C)S(=O)(=O)c1ccc(Cl)cc1,67.6% (active)
7,C[C@H](CO)N1C[C@H](C)[C@@H](CN(C)S(=O)(=O)c2ccccc2)Oc2c(NS(=O)(=O)c3cn(C)cn3)cccc2C1=O,-8.44%
8,COc1cccc(-c2cnc3c(c2)C(=O)N([C@H](C)CO)C[C@H](C)[C@H](CN(C)C(=O)NC(C)C)O3)c1,3.35%
9,C[C@H](CO)N1C[C@H](C)[C@H](CN(C)C)Oc2ncc(/C=C/c3ccccc3)cc2C1=O,71.7% (active)
10,COc1ccc(S(=O)(=O)N(C)C[C@H]2Oc3ccc(NS(=O)(=O)c4c(C)noc4C)cc3CC(=O)N([C@@H](C)CO)C[C@H]2C)cc1,-2.67%
11,C[C@@H]1CN([C@@H](C)CO)C(=O)Cc2cc(NC(=O)Nc3ccc4c(c3)OCO4)ccc2O[C@@H]1CN(C)CC1CCCCC1,78.2% (active)
12,C[C@H](CO)N1C[C@H](C)[C@@H](CN(C)Cc2ccccc2)Oc2ccc(NC(=O)Nc3ccc4c(c3)OCO4)cc2C1=O,-2%
13,C[C@@H]1CN([C@@H](C)CO)C(=O)c2cc(NC(=O)c3ccncc3)ccc2O[C@@H]1CN(C)Cc1ccncc1,-7.68%
14,C[C@@H]1CN([C@@H](C)CO)C(=O)c2cccc(NC(=O)c3ccc(-c4nccs4)cc3)c2O[C@@H]1CN(C)S(=O)(=O)c1ccccc1,24.8%
15,Cc1noc(C)c1NC(=O)Nc1ccc2c(c1)C(=O)N([C@H](C)CO)C[C@H](C)[C@@H](CN(C)S(=O)(=O)c1cn(C)cn1)O2,-7.25%
16,COc1ccc(CN(C)C[C@@H]2Oc3ccc(NC(=O)Nc4ccc5c(c4)OCO5)cc3CC(=O)N([C@H](C)CO)C[C@H]2C)cc1,26.4%
17,C[C@H]1CN([C@@H](C)CO)C(=O)Cc2cc(NC(=O)Cc3cn(C)c4ccccc34)ccc2O[C@@H]1CN(C)Cc1ccccc1,57.4% (active)
18,C[C@H](CO)N1C[C@H](C)[C@H](CN(C)S(=O)(=O)c2cccs2)Oc2ccc(NS(=O)(=O)c3ccc(Cl)cc3)cc2CC1=O,-17%
